According to the supplement of paper PMC3334620:
Over roughly 33,000 sequences, “E-score (-0.5 to 0.5)” has its median near -0.016; the highest 2% begin near 0.3. The full list was thinned out, with the highest values kept by preference.

Biological target: T1, Yer184c (UniProt P39961)
T1 sequence: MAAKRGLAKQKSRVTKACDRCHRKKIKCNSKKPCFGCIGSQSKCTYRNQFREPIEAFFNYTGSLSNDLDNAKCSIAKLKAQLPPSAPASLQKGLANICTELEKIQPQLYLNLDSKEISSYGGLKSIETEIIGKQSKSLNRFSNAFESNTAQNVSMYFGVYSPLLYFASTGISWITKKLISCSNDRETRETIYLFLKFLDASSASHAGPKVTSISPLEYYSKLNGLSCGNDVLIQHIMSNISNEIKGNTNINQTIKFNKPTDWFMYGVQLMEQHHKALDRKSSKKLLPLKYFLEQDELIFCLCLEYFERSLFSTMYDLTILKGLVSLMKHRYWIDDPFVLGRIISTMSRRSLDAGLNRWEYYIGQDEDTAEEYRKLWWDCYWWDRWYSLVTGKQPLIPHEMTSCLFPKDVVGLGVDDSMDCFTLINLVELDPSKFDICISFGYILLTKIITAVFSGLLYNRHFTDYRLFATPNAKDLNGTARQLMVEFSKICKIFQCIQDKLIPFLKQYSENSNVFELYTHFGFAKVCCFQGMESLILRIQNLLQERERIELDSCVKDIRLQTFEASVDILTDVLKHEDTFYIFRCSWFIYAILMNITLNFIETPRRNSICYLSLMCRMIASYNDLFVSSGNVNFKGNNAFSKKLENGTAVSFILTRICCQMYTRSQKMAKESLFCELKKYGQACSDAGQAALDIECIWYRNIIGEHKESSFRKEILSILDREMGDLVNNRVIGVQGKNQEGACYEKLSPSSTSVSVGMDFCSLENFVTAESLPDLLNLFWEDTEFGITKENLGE
Assay: PBM E-score (8-mer binding enrichment) (E-score (-0.5 to 0.5)); higher = stronger / more preferred TF binding
Settings: protein concentration: 100 nM; construct: GST-full length
Method in brief: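 Each ungapped eight-base word and its reverse complement, pooled, received an E-score from the Universal PBM Analysis Suite. Underlying scans, normalised with masliner, recorded fluorescent anti-GST bound to GST-tagged yeast transcription factors. These were applied at about 100-200 nM to universal all-10-mer Agilent arrays double-stranded by primer extension.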

| Sequence | PBM E-score |
| --- | --- |
| CATCGGAC | 0.174 |
| CTATTTAA | 0.0903 |
| ATATGATA | 0.325 |
| CCTTCAGC | -0.152 |
| CGCATGAG | -0.284 |
| GCCGGAGA | 0.29 |
| CGTAAGCA | -0.252 |
| CCGGCATA | 0.291 |
| GGCGCCAA | -0.0615 |
| CCGCGGCA | 0.409 |
| AATACTGT | 0.188 |
| ACTCTGTC | -0.139 |
| GCACCGGC | 0.234 |
| AAACCGGG | 0.0839 |
| GCGGCGGA | 0.193 |
| GGCGGATA | 0.0758 |
| ACCCAAGG | -0.162 |
| GACAAGAA | 0.151 |
| ATATTCCA | 0.16 |
| GATGTTCC | 0.239 |
| AATTCGGC | 0.24 |
| CAAGGAAA | -0.0602 |
| CCAGATGC | -0.103 |
| CGAACCGA | 0.328 |
| TCGCGGAA | 0.137 |

| Sequence | PBM E-score |
| --- | --- |
| GGCAGGTA | -0.0757 |
| GATTCCCA | -0.0287 |
| AAGGCCGG | 0.318 |
| CGCGGAGA | 0.308 |
| GATTCGGC | 0.364 |
| GATTCGGA | 0.329 |
| GACGGCGA | -0.034 |
| CTTCGGAC | 0.325 |
| GTCCTGCA | -0.122 |
| GTAGGTTA | -0.00416 |
| AGATCTAA | 0.0189 |
| ACCGAGCA | 0.225 |
| ATTGTTTC | 0.324 |
| AACTCGAT | 0.12 |
| TCAATGGA | -0.0551 |
| AGGGAAAT | -0.166 |
| GAACCGGA | 0.349 |
| CCTGGAGA | -0.035 |
| ACGCCAGA | -0.132 |
| GGATTCGA | -0.0994 |
| CCGTTCAA | 0.197 |
| AACCCGGC | 0.329 |
| CAGCCGTA | 0.142 |
| ATTCTCGG | 0.345 |
| CTTTAAAC | -0.052 |

| Sequence | PBM E-score |
| --- | --- |
| CCCGGCCA | 0.209 |
| ACTATCGA | -0.203 |
| AATTTATA | 0.24 |
| AAATATAC | 0.0721 |
| CGCCACCG | -0.156 |
| CGGGAAGA | 0.315 |
| AAAGTGCA | -0.0658 |
| ACGTTAGT | -0.0893 |
| AATCGGCT | 0.349 |
| CCGGTTGC | 0.355 |
| ATTTATAA | 0.326 |
| GCGCCAAA | -0.00708 |
| CACTCGGC | 0.331 |
| ATTCCGAG | 0.353 |
| AGAACGGC | 0.176 |
| GGACGCCC | -0.106 |
| AACGGAGT | 0.312 |
| CCCCGGAA | 0.151 |
| ACATCTCG | 0.00537 |
| TAGCGAGA | 0.00559 |
| TTCAGAAA | 0.0478 |
| CGGGAACA | 0.313 |
| AATGCAAT | -0.256 |
| AATCGGAA | 0.374 |
| CAGTTCCG | 0.199 |

| Sequence | PBM E-score |
| --- | --- |
| CCGGTCGA | 0.141 |
| CAATTGCG | -0.0249 |
| AGGGAAGA | -0.12 |
| ATAGCTGC | 0.0565 |
| AAGTGTCA | -0.293 |
| CGGGGATA | 0.0634 |
| GGGAAATA | 0.0562 |
| CAGCCGGA | 0.392 |
| AATAACCA | 0.0129 |
| TATCTGAA | 0.108 |
| CCTCCGGA | 0.337 |
| TACCTCAA | -0.122 |
| CTTTCGGA | 0.286 |
| ACGGATCC | 0.288 |
| GCACTACA | -0.142 |
| ATTGAATA | 0.24 |
| ACGGATTG | 0.161 |
| CTCTCATA | -0.0704 |
| AAACGCCA | 0.089 |
| AATTGCGC | 0.16 |
| CGTTACCC | -0.104 |
| AGGCTTCA | -0.108 |
| ACCGAACA | 0.259 |
| ACGCCGAA | 0.343 |
| CACAAGCC | -0.0115 |

| Sequence | PBM E-score |
| --- | --- |
| CCGGGATA | 0.315 |
| TATTCGGA | 0.356 |
| ATTGGCCA | -0.148 |
| AGCTGAGG | -0.11 |
| CAATGCCG | 0.22 |
| CCCGGACA | 0.283 |
| ATTCCGGG | 0.356 |
| CACACTGC | -0.155 |
| CGGGAAGC | 0.138 |
| CGCCGGTA | 0.216 |
| CCCTAGAC | -0.189 |
| ATGCTAAA | 0.0332 |
| GGACCTGA | -0.0219 |
| CTGAAATC | 0.0356 |
| GCCAAAAA | 0.234 |
| GGATAAAA | 0.248 |
| CCTACCAA | 0.0704 |
| AATGCCGG | 0.35 |
| AGAGAGTG | -0.158 |
| ACGGTTGC | -0.129 |
| ATCGGCCG | 0.388 |
| AACGGCCG | 0.3 |
| ATGGAAAA | 0.158 |
| AAAGGGCA | -0.226 |
| ACCGCATG | 0.0226 |

| Sequence | PBM E-score |
| --- | --- |
| AAGAATTA | 0.134 |
| CATAATTA | 0.233 |
| ACGAACAA | 0.275 |
| ATATTGCG | -0.0525 |
| ATCATTCA | 0.195 |
| AATGCCTG | -0.123 |
| CCAACGTA | -0.105 |
| CGGTAGTA | 0.0519 |
| AAGATACC | 0.187 |
| CGGATGAA | 0.351 |
| TCGCTGCA | -0.0505 |
| ACCACGAT | -0.0131 |
| TATTAATA | -0.00461 |
| CCCGAACC | 0.0911 |
| AAGGCTTC | -0.0592 |
| CCTCTTCG | -0.00118 |
| ATTCGGAA | 0.353 |
| CTGGCTGC | -0.198 |
| AGATCGGA | 0.34 |
| GCTCCAAA | -0.0747 |
| ACTCTCGG | 0.344 |
| CAATTCCA | -0.0791 |
| ACTATGCA | -0.111 |
| TAGGTGAA | 0.0169 |
| ATTCGGTA | 0.329 |

| Sequence | PBM E-score |
| --- | --- |
| AACGGTTA | 0.0289 |
| ATTGTTGA | 0.141 |
| CGCCCGGC | 0.213 |
| CTACGGAG | 0.0895 |
| AGCCGCGA | 0.133 |
| AGCCGGGG | 0.0566 |
| CTCTCCCA | -0.211 |
| GCGGAAAA | 0.216 |
| AAGAGGCC | -0.172 |
| CACTCCGA | 0.0993 |
| CCCCGAGC | -0.0347 |
| CTTTAGTA | -0.0339 |
| CAAAATTA | 0.212 |
| GTTTCCGA | 0.286 |
| GCCGAAAA | 0.439 |
| TTAATAAA | 0.328 |
| CCGGTCCG | 0.338 |
| AAGGCCGC | 0.051 |
| ATGCCGTA | 0.196 |
| CTCTTAGA | 0.0666 |
| ATCTTCGC | -0.0164 |
| AATCGGAG | 0.216 |
